Only some compounds are listed: those with a hit (about 6.6% of all), similar ones and a draw of the others.
KB-3-1 tox: qHTS assay for MDR1-selective chemotherapeutics: Primary screen using the parental adenocarcinoma cell KB-3-1; KB-3-1 viability, CellTiter-Glo ATP luminescence, 72 h; Potency, µM (highest dose often 46.1 µM), actives largely listed as cytotoxic; 400,000 compounds, 1.4% hits; note: nearly all actives have a fitted effect of over 60% in size
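KB-3-1 cells, DMEM (no phenol red) + 10% FBS; compound by pin transfer, 72 h, 37 °C. Readout: CellTiter-Glo luminescence after 10 min. Data normalized, curve-fitted.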
HepG2 tox: qHTS for Inhibitors of TGF-b: Cytotox Counterscreen; Potency, µM (series often up to 46.1 µM), hits mostly cytotoxic; HepG2 CAGA-GFP viability, ATP luminescence, 18 h; 410,000 compounds, 0.76% hits
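CellTiter-Glo luminescence gave cytotoxicity after 18 hours at 37 degrees C. The cells were HepG2 CAGA-GFP in 1% FBS DMEM, stimulated with 500 pg/mL TGF-beta after compound addition. %Activity was normalised to no-cell wells (complete cell-killing) and DMSO (no toxicity), and curves were fitted and classified.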
KB-V1 cytotox: qHTS assay for MDR1-selective chemotherapeutics: Primary screen using the drug-selected MDR subline cells KB-V1; AID 1347076, 2019; Potency, µM (highest dose often 46.1 µM), usual class: cytotoxic; KB-V1 MDR cells viability, CellTiter-Glo, 72 h; 400,000 compounds, 3.4% hits; note: nearly all actives have a fitted effect of over 60% in size
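Cytotoxicity toward P-gp-expressing KB-V1 cells was determined as loss of CellTiter-Glo luminescence after 72 h at 37 degrees C. Compounds were tested in quantitative HTS format across a concentration range, with curves fitted to normalized data.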
HT1080-NT tox: qHTS for induction of synthetic lethality in tumor cells producing 2HG: qHTS for the HT-1080-NT fibrosarcoma cell line | HT-1080-NT fibrosarcoma viability, CellTiter-Glo ATP luminescence, 48 h | Potency, µM (doses to about 46.1 µM), usual class: cytotoxic | 360,000 compounds, 1.6% hits;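 note: NT is the 2HG producing partner of a matched IDH1 knockdown line; nearly all actives have a fitted effect of over 55% in size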
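Compounds were tested in concentration-response format on HT-1080-NT cells for 48 hours at 37 degrees C. Cell viability came from CellTiter-Glo luminescence; curves were classified by r2, response magnitude and activity.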
TGFb inhibitor: qHTS for Inhibitors of TGF-b; HepG2 CAGA-GFP TGF-b/SMAD3 reporter, GFP fluorescence, 18 h; TGF-beta stimulated, 500 pg/mL final; Potency, µM (top dose mostly 46.1 µM), actives largely listed as inhibitors; 410,000 compounds, 1.2% hits; AID 588855, 2011; note: nearly all actives have a fitted effect of over 65% in size
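Read-out: total well GFP (ex488/em500-530) summed from mean per-cell fluorescence. Cells: HEPG2 CAGA-GFP, 1% FBS DMEM, 18 h at 37 degrees C with 500 pg/mL final TGF-beta. Unstimulated wells served as the full-inhibition control; stimulated DMSO wells = 0%.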
HT1080 IDH1KD tx: qHTS for induction of synthetic lethality in tumor cells producing 2HG: qHTS for the HT-1080-IDH1KD cell line. HT-1080 IDH1 knockdown viability, ATP luminescence, 48 h. Potency, µM (top dose mostly 46.1 µM), actives largely listed as cytotoxic. 360,000 compounds, 2% hits. AID 686971, 2013
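Viability of IDH1-knockdown HT-1080 fibrosarcoma cells was assessed by CellTiter-Glo after 48 h at 37 °C with titrated compound; concentration-effect curves were classified by fit quality and response size.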
Of the large screens only hits and unclear results are named; the others gave an inactive call. Calls come from the whole dose curve; as a rule, active = well fitted curve in the direction sought with a large enough effect; inconclusive = small, poorly fitted or top-dose-only effect, or another doubt; inactive = no such curve, though single readings can be large; an effect the other way counts as inactive or inconclusive.

CC(C)=CCCC(C)=CCN1C(=O)CN(C)C1=O	none
CCOc1cc(OCC)cc(C(=O)N2CCC[C@@H]2C(=O)N2CCC[C@H]2C(=O)NCc2ccncc2)c1	none (no result: HepG2 tox, TGFb inhibitor)
CS(=O)(=O)c1sc(C#N)c2c1C(=O)CC(c1ccccc1)C2 (centres undefined)	HT1080-NT tox 6.51µM, TGFb inhibitor inconclusive, HT1080 IDH1KD tx 23.1µM
CN(C)CCNC(=O)c1coc(=O)c(Br)c1	none
Oc1ccc(Cl)cc1-c1cc(-c2ccccc2Cl)[nH]n1	KB-3-1 tox inconclusive, KB-V1 cytotox inconclusive
COc1ccc(-c2cn3cc(Br)cnc3n2)cc1	KB-3-1 tox 13µM, KB-V1 cytotox 10µM
CC(C)(C)c1ccc(-c2cc(-c3ccccc3O)[nH]n2)cc1	KB-3-1 tox inconclusive, KB-V1 cytotox inconclusive, HT1080-NT tox inconclusive, TGFb inhibitor 18µM, HT1080 IDH1KD tx 15µM
CC(=O)c1cccc(N2C(=O)CN(S(C)(=O)=O)CC2(C)C(=O)NC2CCCC2)c1 (centres undefined)	KB-V1 cytotox inconclusive (no result: HT1080-NT tox, HT1080 IDH1KD tx)
COc1cc(NC(=O)C2CCN(S(=O)(=O)c3c(C)noc3/C=C/c3c(C)cc(C)cc3C)CC2)cc(OC)c1	TGFb inhibitor inconclusive (no result: KB-3-1 tox, KB-V1 cytotox, HT1080-NT tox, HT1080 IDH1KD tx)
Fc1cccc(/C=N/NC(=S)Nc2ccccc2Cl)c1	HT1080-NT tox inconclusive, TGFb inhibitor inconclusive, HT1080 IDH1KD tx inconclusive
O=C(CNCCC1=CCCCC1)Nc1ccc(N2CCCCCC2)cc1	KB-3-1 tox inconclusive, KB-V1 cytotox inconclusive, HT1080-NT tox inconclusive, TGFb inhibitor 16µM, HT1080 IDH1KD tx inconclusive
COc1ccc(NC(=S)NC2CCCCCC2)c(OC)c1	KB-3-1 tox inconclusive, KB-V1 cytotox 18µM, TGFb inhibitor inconclusive
O=C(O)/C=C/c1cccc(NS(=O)(=O)c2ccccc2)c1	none
Cn1c(-c2c(N)n(CCCc3ccccc3)c3nc4ccccc4nc23)nc2ccccc21	KB-3-1 tox inconclusive, KB-V1 cytotox 9.2µM, HT1080-NT tox inconclusive, TGFb inhibitor inconclusive, HT1080 IDH1KD tx inconclusive
COc1ccc(C2=NOC(COc3ccc4c(C)cc(=O)oc4c3)C2)c(OC)c1 (centres undefined)	KB-3-1 tox 5.8µM, KB-V1 cytotox 14.6µM, HT1080-NT tox inconclusive, TGFb inhibitor inconclusive, HT1080 IDH1KD tx 5.8µM
CCCn1c(=O)n(-c2ccccc2)c(=O)c2sc3ccccc3c21	none (no result: HT1080-NT tox, HT1080 IDH1KD tx)
Cc1ccc(S(=O)(=O)/N=C(\N)Nc2nc(C)c3ccc(C)cc3n2)cc1	none
COc1ccccc1NC(=O)C1=C(C)Nc2nc(SCc3cc(C)ccc3C)nn2C1c1ccccc1 (centres undefined)	none (no result: HT1080-NT tox, HT1080 IDH1KD tx)
CS(=O)(=O)c1nc(-c2ccccc2)cc(-c2ccccc2)c1C#N	KB-3-1 tox inconclusive, HT1080-NT tox 23µM, HT1080 IDH1KD tx inconclusive
CCOC(=O)c1c(NC(=S)N2CCOCC2)sc2c1CCN(C(=O)OCC)C2	KB-V1 cytotox inconclusive, HT1080-NT tox 9.2µM, TGFb inhibitor inconclusive, HT1080 IDH1KD tx 12µM
COc1ccc(N2CCN(C(=O)c3cccn3-c3nnc(N4CCCC4)s3)CC2)cc1	none (no result: HT1080-NT tox, HT1080 IDH1KD tx)
COc1ccc(Br)cc1CNC(=O)c1cc(=O)[nH]c2ccc(S(=O)(=O)N3CCCCC3C)cc12 (centres undefined)	none (no result: KB-3-1 tox, KB-V1 cytotox, HT1080-NT tox, HT1080 IDH1KD tx)
O=C(Cn1nc(Cc2cccnc2)c2ccccc2c1=O)Nc1ccc(F)c(Cl)c1	TGFb inhibitor inconclusive (no result: KB-3-1 tox, KB-V1 cytotox, HT1080-NT tox, HT1080 IDH1KD tx)
CCCOc1ccc(/C=N/NC(=S)Nc2ccccc2[N+](=O)[O-])c(O)c1	HT1080-NT tox 9.2µM, TGFb inhibitor inconclusive, HT1080 IDH1KD tx 15µM
O=C(c1ccccc1)N1N=C(C(F)(F)F)CC1(O)c1ccccc1O (centres undefined)	KB-3-1 tox inconclusive, HepG2 tox 7.1µM, KB-V1 cytotox inconclusive, TGFb inhibitor 8.9µM
C=CCNc1nc(NCCOC)c2sc(-c3ccccc3)cc2n1	KB-V1 cytotox inconclusive, HT1080-NT tox inconclusive, TGFb inhibitor inconclusive, HT1080 IDH1KD tx inconclusive
Cc1sc(NC(=O)C2CCCO2)c(C#N)c1C (centres undefined)	none
CC(C)(C)n1ncc2c(=O)n(Cc3ccc(F)cc3Cl)cnc21	none (no result: KB-3-1 tox, KB-V1 cytotox, HT1080-NT tox, HT1080 IDH1KD tx)
O=C1O[C@@H](c2ccccc2)C[C@@H](O)[C@H](O)CCCc2ccccc21	none (no result: HepG2 tox, TGFb inhibitor)

From PubChem
